# An excerpt weighted towards active compounds, which were near 19% of everything screened.
# ASM inhibitor = human S-ASM enzyme inhibition. P17405. placental ASM, HMU-PC fluorogenic substrate, 60 min. Potency, µM (doses to about 57.5 µM), without a hit: top-dose activity change, negative = inhibition, actives largely listed as inhibitors. 340,000 compounds, 0.006% hits; further: potency means the concentration at half of the fitted maximal effect
# Target sequence (P17405 47-631 limits assumed): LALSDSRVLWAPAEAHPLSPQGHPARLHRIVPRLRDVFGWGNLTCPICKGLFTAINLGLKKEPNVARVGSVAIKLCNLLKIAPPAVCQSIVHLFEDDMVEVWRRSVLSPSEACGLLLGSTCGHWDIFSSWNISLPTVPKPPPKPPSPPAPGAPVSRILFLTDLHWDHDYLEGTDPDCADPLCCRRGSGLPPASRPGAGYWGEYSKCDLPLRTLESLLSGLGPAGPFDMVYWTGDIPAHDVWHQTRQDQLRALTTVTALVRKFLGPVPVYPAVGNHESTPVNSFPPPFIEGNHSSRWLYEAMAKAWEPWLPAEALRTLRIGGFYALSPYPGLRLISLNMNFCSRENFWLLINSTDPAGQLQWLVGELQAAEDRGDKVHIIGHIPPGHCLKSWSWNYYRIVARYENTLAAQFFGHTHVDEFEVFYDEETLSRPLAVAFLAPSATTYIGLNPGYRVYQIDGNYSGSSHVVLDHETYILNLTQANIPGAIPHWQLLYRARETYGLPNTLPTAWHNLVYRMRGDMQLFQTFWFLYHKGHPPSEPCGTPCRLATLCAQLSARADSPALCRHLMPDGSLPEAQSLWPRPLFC
#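 Human placenta-derived ASM preincubated with compound 10 min at room temperature, then reacted with 9 uM (final) fluorogenic HMU-PC substrate for 60 min at 37 C. Stop solution raises pH to 10; fluorescence read at Ex 386/Em 447 nm.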
# TDP1 cell noCPT = qHTS for Inhibitors of human tyrosyl-DNA phosphodiesterase 1 (TDP1): qHTS in cells in absence of CPT; DT40 Tdp1-/- hTDP1 cells, no CPT, ATP luminescence, 48 h; 420,000 compounds, 15% hits; AID 686978, 2013; Potency, µM (doses to about 46.2 µM), without a hit: at the top dose activity change, negative = growth inhibition, hits mostly inhibitors; further: potency means the concentration at half of the fitted maximal effect; on the % scale 0 is the no-effect control and ±100 the full control effect; nearly all actives have a fitted effect of over 55% in size
#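 Chicken DT40 Tdp1-/- cells complemented with human TDP1, screened without camptothecin (DMSO vehicle only), 400 cells/well. Compounds pin-transferred, cells incubated at 37 °C for at least 48 hr. Growth read as ATP-dependent luminescence (CellTiter-Glo, 30 min at RT).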
# TGFb SMAD3 inh = TGF-b pathway inhibition | HepG2 CAGA-GFP TGF-b/SMAD3 reporter, GFP fluorescence, 18 h; TGF-beta stimulated, 500 pg/mL final | Potency, µM (series often up to 46.1 µM), inactives show at the top dose activity, negative = inhibition, most hits filed as inhibitors | 410,000 compounds, 1.2% hits; further: potency means the concentration at half of the fitted maximal effect; on the % scale 0 is the no-effect control and ±100 the full control effect; nearly all actives have a fitted effect of over 65% in size
#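 Inhibition of TGF-beta-driven CAGA-GFP reporter expression in HEPG2 cells is measured by cellular GFP fluorescence after 18 h stimulation with 500 pg/mL recombinant TGF-beta in 1% FBS medium at 37 degrees C.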
# HepG2 tox = HepG2 cytotoxicity, counter-screen for TGF-b inhibitors; Potency, µM (doses to about 46.1 µM), inactives show top-dose activity change, negative = cytotoxicity, usual class: cytotoxic; AID 588856; 410,000 compounds, 0.76% hits; HepG2 CAGA-GFP viability, ATP luminescence, 18 h; further: potency means the concentration at half of the fitted maximal effect
#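 CellTiter-Glo luminescence gave cytotoxicity after 18 hours at 37 degrees C. The cells were HepG2 CAGA-GFP in 1% FBS DMEM, stimulated with 500 pg/mL TGF-beta after compound addition. %Activity was normalised to no-cell wells (complete cell-killing) and DMSO (no toxicity), and curves were fitted and classified.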
# IL1B secr inh = inhibitors of inflammasome signaling (IL-1 beta secretion) | 360,000 compounds, 4.7% hits | THP-1 LPS/ATP IL-1B secretion, AlphaLISA, 16 h; hits give low values | AID 743279 | activity change, % at 57.5 µM; in the data active means activity change below about -50%; inconclusive means mostly about -30% to -49%; further: on the % scale 0 is the no-effect control and ±100 the full control effect
#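 Secreted IL-1B measured by AlphaLISA bead assay after 16 h compound exposure of THP-1 cells; compounds (final up to 57.5 uM) added 1 h before LPS (250 ng/mL) and ATP (1.25 mM) stimulation; lower signal means less secretion.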
# TDP1 cell CPT = growth inhibition of DT40 Tdp1-/-;hTDP1 cells with camptothecin (screen for TDP1 inhibitors) | 420,000 compounds, 12% hits | chicken DT40 Tdp1-/-;hTDP1 cells + 20 nM CPT, ATP luminescence, 48 h | Potency, µM (top dose mostly 46.2 µM), for the others: top-dose activity change, negative = growth inhibition, usual class: inhibitors; further: potency means the concentration at half of the fitted maximal effect; on the % scale 0 is the no-effect control and ±100 the full control effect; nearly all actives have a fitted effect of over 55% in size
#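 Chicken DT40 Tdp1-/- cells stably complemented with human TDP1 were seeded at 400 cells/well in medium containing 20 nM camptothecin, exposed to pin-transferred compounds, and grown at 37 °C for at least 48 hr. Viability was read as ATP luminescence.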
# Active calls of the source: *; i = inactive; ? = inconclusive; / = no result shown. Unless noted, the call rests on the fitted dose curve; in most records, active means well fitted curve in the direction sought with a large enough effect; inconclusive means small, poorly fitted or top-dose-only effect, or another doubt; inactive means no such curve, though single readings can be large; an effect the other way counts as inactive or inconclusive.
SMILES,ASM inhibitor,TDP1 cell noCPT,TGFb SMAD3 inh,HepG2 tox,IL1B secr inh,TDP1 cell CPT
CCCC[C@@H]1CNC(=S)N1CCc1cccc2ccccc12,-3%,18µM*,-22%,2%,-21,?
CCC(NC(=O)c1[nH]c(C)c(C(C)=O)c1C)c1ccc(Br)cc1 (configuration not stated),-2%,15µM*,?,-27%,?,?
COc1cccc(C(=O)N2C(C(=O)O)CSC2c2ccccc2Cl)c1 (configuration not stated),/,3%,9%,-3%,25,-3%
Cc1cccc(C(=O)NC(=S)Nc2ccc(S(=O)(=O)N3CCCCC3)cc2)c1,-6%,15µM*,5%,-1%,-1,18µM*
O=C(NCc1ccco1)c1cccc2c1C(=O)c1ccc(N3CCCC3)cc1S2(=O)=O,-17%,?,-10%,-24%,1,?
O=C(Nc1cccc(-c2cnc3ccccc3n2)c1)c1ccco1,-10%,16µM*,?,-3%,12,?
CCCCN1Cc2cc(C(=O)c3cc(F)ccc3O)cnc2NC1=O,52%,?,16%,6%,-57*,?
C=CCNC(=O)C1CC(=O)N(c2ccc(OCC(=O)Nc3c(C)cccc3C)cc2)C1 (configuration not stated),-7%,4%,-17%,-14%,14,-1%
CC(C)(C)c1ccc(NC(=S)NCc2cccnc2)cc1,0%,15µM*,-35%,-22%,18,?
COc1ccc(-n2nnnc2SCC(=O)c2ccc3c(c2)OCCO3)cc1,1%,-21%,-3%,-1%,2,?
CC(=O)c1cccc(CN2CCCC(C(=O)Nc3cccc(-n4cccn4)c3)C2)c1 (configuration not stated),1%,23µM*,-14%,-1%,i,?
Cc1nc2ccccc2c(=O)n1CCCO,5%,-5%,22%,-5%,-12,-18%
CS(=O)(=O)c1ccc(-c2nc(-c3ccc(F)cc3)c(-c3ccncc3)[nH]2)cc1,/,27µM*,/,/,/,?
CCN(CC)S(=O)(=O)c1ccc(NC2c3ccccc3C(=O)N2c2ccc(C)cn2)cc1 (configuration not stated),-7%,?,-15%,-8%,11,?
N#Cc1cc([N+](=O)[O-])ccc1Oc1cccc(/C=N/NC(=O)c2cccc(Cl)c2)c1,-8%,21µM*,1%,-33%,?,?
Cc1ccc(C)c(S(=O)(=O)Nc2ccc3sc(C)nc3c2)c1,-7%,?,-26%,-10%,12,?
Cc1ccc(C2N(c3ccc(Cl)cc3)C(=O)N3CCCN23)cc1 (configuration not stated),-1%,15µM*,2%,-38%,-15,?
Cc1ccc(C(O)(CNCc2ccccc2)c2ccccc2)cc1 (configuration not stated),2%,?,-22%,-47%,?,?
O=S1(=O)N=C(Nc2cccc(C(F)(F)F)c2)c2ccccc21,/,?,-14%,-29%,/,?
COc1ccccc1NC(=O)c1ccc2oc(=O)c(S(=O)(=O)c3ccccc3)cc2c1,/,-2%,2%,-1%,/,-4%

# Screens deposited in PubChem by National Center for Advancing Translational Sciences (NCATS).
